Experimental data reported in the supplement of paper PMC6555819.

test system: FXR:RXRa (NR concentration 270 nM, RXRa partner concentration 90 nM); test: PBM binding z-score (relative to random genomic background probes); higher = stronger binding; sequences stand for … in GC…GCGATTGACAGCGTAGAATGAAGG
Summary of the method: (§1)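 Scanned fluorescence from custom Agilent 4×180K protein-binding microarrays was regression-normalized. Binding z-scores use random background probes as reference. Ligand-free nuclear receptor dimers were incubated on the arrays for 1 h and detected with antibodies against each partner (one per run).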

| Sequence | PBM binding z-score |
| --- | --- |
| ATCGAAAGGTCGTGAGGTGTGTATACAGAAAGGC | 5.39 |
| GGAACGAGGGCAAAGGTGATAGCATCTGTCGACG | 2.08 |
| ATATGGAGGTTAAGGGTCATTCAGGTTGGTTCGC | 6.25 |
| ATCGAAAGGTCGTGAGGTGACTATACAGAAAGGC | 5.54 |
| CGTCAAAGTTCAACTAAGGTAACTTAAAGCACGC | 7.38 |
| CGGCCAAGGTCAAAGGTCAGTGAAGAGATGACGG | 8.62 |
| ATCTCTAGGTAAAGGTCAGTGAAAGATCGATAGA | 3.48 |
| CGTCCAAGGTCATAAGAGGTCAGTGAAGACAGAT | 7.91 |
| CCTAGTTGGCCAAGGTCACACACGCTATAGGTAC | 3.78 |
| CCTTACGGGTCACGGGGTTATAGCACGACGAGCG | 7.63 |
| TAGCCTAGGTCATTCAGGGGTCAGTATAGAAAGC | 5.8 |
| TCTAGTTGGTTACGGAGGTCACACACGACGGGTA | 2.67 |
| AATACAGGGTCGCTAGGCCAGAGTAGGTACGAAT | 0.424 |
| ATACCAAGGTGATCGTGAGTTCGTTGATACTAAC | 0.706 |
| CGTCCAAGGTCAATGCTAGGTCACTGAAAGCATT | 6.84 |
| TTACCAAGGTCAGCTGAGGTCGTTGATCCAACTC | 6.04 |
| ATCGAAAGGTCGACGAGTTGAGTATACACCGTTT | 3.68 |
| TTACAAAGGTGAGCTGAGGTCGTTGATCCAACTC | 2.66 |
| GGAACGAGGGCATTCGAGTTGATAGCATGGCGAT | 1.35 |
| CCGACTGGGGCAAAGGTTACCACACTCAGTACGA | 1.86 |

| Sequence | PBM binding z-score |
| --- | --- |
| CGTCAAAGTTCAACTAATGTAACGTAAAGCACGC | 7.05 |
| CCTTACGGGTCACTCTAGGTTATAGCATCGGAGT | 5.09 |
| GCTTACGGGTCAAAGGTTATAGTATGAATAGAAT | 6.98 |
| CCTACAGGGCCAAAGGTCATTGATTCCAATGCTC | 5.3 |
| TAGCCTAGGTCATGGGCCAGTTTACCACGCGAAC | 4.52 |
| CGTCCAAGGTAAGAGAGGTCAGTGAATGCCGAGT | 1.6 |
| CCGACGGGGGCAGAAAGGTTACCATACCATCCGG | 2.77 |
| CCTACTGGGCCAAAGGTCAGTGATTCCAATGCTC | 2.78 |
| AGTCAAAGTTCATCTTGGTAACGTAAGATATGCT | 6.87 |
| ATACCAAGGTTATCGTGAGGTCGTTGATACTAAC | 3.14 |
| TCTCGGAGGTCACGAAGGTCAGAGCTTTCCAGAG | 7.49 |
| CCTTGCGGGTCACTGACAGGTTATAGCATTTGGA | 4.69 |
| CTCGAAAGGTCGTCCTCAGGTGAGTATACCAAAC | 4.94 |
| CAAACTAGGTCACCGGAAAGTCAAAGTCCGCATG | 4.54 |
| TAGCCTAGGTCATTCAGGGGCCAGAATAGAAAGC | 4.69 |
| CACACTAGGTCAAGAGGTCAAAGTCCGCTTCCCG | 7.5 |
| CTCGAAAGGTCGTGCTCAGGTGAGTATGCCAAAC | 4.94 |
| CAAACTAGGTCACAGAGGTCGAAGTCCGTGCGTA | 4.92 |
| CGTCCAAGGTCAGAGAGGTCATTGAATGCCGAGT | 6.84 |

test system: LXRa:RXRa (NR concentration 270 nM, RXRa partner concentration 90 nM); test: as above
Summary of the method: as §1

| Sequence | PBM binding z-score |
| --- | --- |
| ATCGAAAGGTCGTGAGGTGTGTATACAGAAAGGC | 4.05 |
| GGAACGAGGGCAAAGGTGATAGCATCTGTCGACG | 1.64 |
| ATATGGAGGTTAAGGGTCATTCAGGTTGGTTCGC | 5.67 |
| ATCGAAAGGTCGTGAGGTGACTATACAGAAAGGC | 4.2 |
| CGTCAAAGTTCAACTAAGGTAACTTAAAGCACGC | 6.11 |
| CGGCCAAGGTCAAAGGTCAGTGAAGAGATGACGG | 7.07 |
| ATCTCTAGGTAAAGGTCAGTGAAAGATCGATAGA | 3.55 |
| CGTCCAAGGTCATAAGAGGTCAGTGAAGACAGAT | 7.9 |
| CCTAGTTGGCCAAGGTCACACACGCTATAGGTAC | 3.61 |
| CCTTACGGGTCACGGGGTTATAGCACGACGAGCG | 5.25 |
| TAGCCTAGGTCATTCAGGGGTCAGTATAGAAAGC | 5.2 |
| TCTAGTTGGTTACGGAGGTCACACACGACGGGTA | 3.44 |
| AATACAGGGTCGCTAGGCCAGAGTAGGTACGAAT | 0.524 |
| ATACCAAGGTGATCGTGAGTTCGTTGATACTAAC | 0.653 |
| CGTCCAAGGTCAATGCTAGGTCACTGAAAGCATT | 5.66 |
| TTACCAAGGTCAGCTGAGGTCGTTGATCCAACTC | 5.5 |
| ATCGAAAGGTCGACGAGTTGAGTATACACCGTTT | 3.25 |
| TTACAAAGGTGAGCTGAGGTCGTTGATCCAACTC | 3.19 |
| GGAACGAGGGCATTCGAGTTGATAGCATGGCGAT | 1.46 |
| CCGACTGGGGCAAAGGTTACCACACTCAGTACGA | 1.89 |

| Sequence | PBM binding z-score |
| --- | --- |
| CGTCAAAGTTCAACTAATGTAACGTAAAGCACGC | 6.09 |
| CCTTACGGGTCACTCTAGGTTATAGCATCGGAGT | 7.69 |
| GCTTACGGGTCAAAGGTTATAGTATGAATAGAAT | 5.83 |
| CCTACAGGGCCAAAGGTCATTGATTCCAATGCTC | 5.24 |
| TAGCCTAGGTCATGGGCCAGTTTACCACGCGAAC | 3.85 |
| CGTCCAAGGTAAGAGAGGTCAGTGAATGCCGAGT | 2.42 |
| CCGACGGGGGCAGAAAGGTTACCATACCATCCGG | 2.96 |
| CCTACTGGGCCAAAGGTCAGTGATTCCAATGCTC | 2.95 |
| AGTCAAAGTTCATCTTGGTAACGTAAGATATGCT | 5.48 |
| ATACCAAGGTTATCGTGAGGTCGTTGATACTAAC | 4.42 |
| TCTCGGAGGTCACGAAGGTCAGAGCTTTCCAGAG | 6.31 |
| CCTTGCGGGTCACTGACAGGTTATAGCATTTGGA | 3.74 |
| CTCGAAAGGTCGTCCTCAGGTGAGTATACCAAAC | 3.75 |
| CAAACTAGGTCACCGGAAAGTCAAAGTCCGCATG | 3.74 |
| TAGCCTAGGTCATTCAGGGGCCAGAATAGAAAGC | 3.94 |
| CACACTAGGTCAAGAGGTCAAAGTCCGCTTCCCG | 6.61 |
| CTCGAAAGGTCGTGCTCAGGTGAGTATGCCAAAC | 4.15 |
| CAAACTAGGTCACAGAGGTCGAAGTCCGTGCGTA | 4.23 |
| CGTCCAAGGTCAGAGAGGTCATTGAATGCCGAGT | 6.1 |
